Measurements: PubChem BioAssay (NCI)
“And” between values parts separate entries of the source, which are not always exact repeats. Equal entries are not always repeated. This is part of a sample that, as a whole, favours compounds with a hit. Of some 83,000 tested, about 20% had one in any assay.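 Assay: single dose, 48 h. Readout: percent growth (0 = no net growth; negative = cell death). Active: <10.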 The source made the active and inactive calls.

Legend:
Experiment in all cases: NCI-60 one-dose screen, 48 h (100 = growth as untreated, 0 = no growth, -100 = all killed)
Settings in all cases: 10 µM unless noted
HCT-15 colon = system: HCT-15 colon
HT29 colon = system: HT29 colon
SNB-75 CNS = system: SNB-75 CNS
SNB-19 CNS = system: SNB-19 CNS
U251 CNS = system: U251 CNS
PC-3 prostate = system: PC-3 prostate
SK-MEL-5 melanoma = system: SK-MEL-5 melanoma
UACC-62 melanoma = system: UACC-62 melanoma
LOX IMVI melanoma = system: LOX IMVI melanoma
SK-MEL-28 melanoma = system: SK-MEL-28 melanoma
SK-MEL-2 melanoma = system: SK-MEL-2 melanoma
EKVX NSCLC = system: EKVX NSCLC
SN12C renal = system: SN12C renal
UO-31 renal = system: UO-31 renal
TK-10 renal = system: TK-10 renal
ACHN renal = system: ACHN renal
CAKI-1 renal = system: CAKI-1 renal
A498 renal = system: A498 renal
CCRF-CEM leukemia = system: CCRF-CEM leukemia
MOLT-4 leukemia = system: MOLT-4 leukemia

| SMILES | growth (HCT-15 colon) | growth (HT29 colon) | growth (SNB-75 CNS) | growth (SNB-19 CNS) | growth (U251 CNS) | growth (PC-3 prostate) | growth (SK-MEL-5 melanoma) | growth (UACC-62 melanoma) | growth (LOX IMVI melanoma) | growth (SK-MEL-28 melanoma) | growth (SK-MEL-2 melanoma) | growth (EKVX NSCLC) | growth (SN12C renal) | growth (UO-31 renal) | growth (TK-10 renal) | growth (ACHN renal) | growth (CAKI-1 renal) | growth (A498 renal) | growth (CCRF-CEM leukemia) | growth (MOLT-4 leukemia) |
| --- | --- | --- | --- | --- | --- | --- | --- | --- | --- | --- | --- | --- | --- | --- | --- | --- | --- | --- | --- | --- |
| CCCCCCCCCCCCOc1ccccc1C=O | 101% (inactive) | 96.7% (inactive) | 80.6% (inactive) | 98.4% (inactive) | 87.4% (inactive) | 108% (inactive) | 101% (inactive) | 102% (inactive) | 90.1% (inactive) | 106% (inactive) | 112% (inactive) | 97% (inactive) | 93.7% (inactive) | 65.1% (inactive) | 118% (inactive) | 101% (inactive) | 84.9% (inactive) | 116% (inactive) | 79.9% (inactive) | 78.3% (inactive) |
| Cc1cc(O)c(C(C)C)cc1S(=O)(=O)O (tested in a mixture with another compound) | 96.7% (inactive) and 7.09% (active) and 99.5% (inactive) | 100% (inactive) and -3.9% (active) and 109% (inactive) | 84.1% (inactive) and 10.4% (inactive) and 80.2% (inactive) | 103% (inactive) and 35.4% (inactive) and 100% (inactive) | 90.3% (inactive) and 9.28% (active) and 102% (inactive) | 96.1% (inactive) and 19.8% (inactive) and 81.7% (inactive) | 96.6% (inactive) and -34% (active) and 99.9% (inactive) | 87.4% (inactive) and 32.5% (inactive) and 91.3% (inactive) | 92.1% (inactive) and 0.911% (active) and 107% (inactive) | 110% (inactive) and 40.6% (inactive) and 107% (inactive) | 99.6% (inactive) and 54% (inactive) and 112% (inactive) | 93.2% (inactive) and 29.5% (inactive) | 92.4% (inactive) and 22.6% (inactive) and 102% (inactive) | 90.7% (inactive) and -18.5% (active) and 77.4% (inactive) | 87.8% (inactive) and 33.8% (inactive) and 132% (inactive) | 91.8% (inactive) and 10.8% (inactive) and 92.4% (inactive) | 67.7% (inactive) and 12.1% (inactive) and 74.4% (inactive) | 103% (inactive) and -18.3% (active) and 112% (inactive) | 94.5% (inactive) and 16.4% (inactive) | 118% (inactive) and 9.88% (active) and 107% (inactive) |
| CC(C)Oc1ccc2cc(-c3nn(CC4CCNCC4)c4ncnc(N)c34)ccc2c1 | 61.9% (inactive) and -7.35% (active) | 37.9% (inactive) and -13.1% (active) | 59% (inactive) and -38.7% (active) | 92.7% (inactive) and 24.8% (inactive) | 77.7% (inactive) and -11.9% (active) | 65.1% (inactive) and 16.6% (inactive) | 59.8% (inactive) and -94.4% (active) | -65.3% (active) | 69.8% (inactive) and -80.3% (active) | 79.1% (inactive) and -85.7% (active) | 100% (inactive) | 97.4% (inactive) and 26.2% (inactive) | 79.7% (inactive) | 71.6% (inactive) and 36.9% (inactive) | 82.2% (inactive) and 14.6% (inactive) | 88.1% (inactive) and 14.1% (inactive) | 106% (inactive) and 31% (inactive) | 75% (inactive) and 16.7% (inactive) | 60.6% (inactive) and -23% (active) | 29% (inactive) and -23.8% (active) |
| CC(C)Cc1ccc(C(C)C(=O)NCc2ccc(Cn3c(=O)sn(CCCCl)c3=O)cc2)cc1 (stereo not given) | 103% (inactive) and -35.9% (active) | 104% (inactive) and -64% (active) | 105% (inactive) and -18% (active) | 91.2% (inactive) and 49.8% (inactive) | 95.6% (inactive) and 7.88% (active) | 91.9% (inactive) and -69.6% (active) | 91.8% (inactive) and -78.1% (active) | 92.6% (inactive) and -68.6% (active) | 90.7% (inactive) and -93.1% (active) | 107% (inactive) and -71.8% (active) | 103% (inactive) and -3.28% (active) | 89.3% (inactive) and -64.7% (active) | 98.7% (inactive) and -60.5% (active) | 77% (inactive) and -100% (active) | 88% (inactive) and -91.9% (active) | 97.3% (inactive) and -100% (active) | 87.1% (inactive) and -86.6% (active) | 87.8% (inactive) and 55.6% (inactive) | 53.4% (inactive) and 3.84% (active) | 90.4% (inactive) and 0.866% (active) |
| Cc1ccc(S(=O)(=O)Nc2nc3ccccc3nc2Nc2ccc3nsnc3c2)cc1 | 32% (inactive) and 58.6% (inactive) | 47.5% (inactive) and 63.2% (inactive) | 63.3% (inactive) and 65.9% (inactive) | 47.7% (inactive) and 47.6% (inactive) | 26.1% (inactive) and 40.1% (inactive) | 42.8% (inactive) and 27.3% (inactive) | 18.7% (inactive) and 13.7% (inactive) | 19% (inactive) and 12.8% (inactive) | 65.8% (inactive) and 47% (inactive) | 49.8% (inactive) and 51.6% (inactive) | 7.36% (active) | 46.5% (inactive) and 49.7% (inactive) | 50.9% (inactive) and 34.8% (inactive) | 43.6% (inactive) and 22.3% (inactive) | 35.4% (inactive) and 53.3% (inactive) | 54.5% (inactive) and 61% (inactive) | 59.2% (inactive) and 31.3% (inactive) | 56.7% (inactive) and 11.7% (inactive) | 44.2% (inactive) | 35.3% (inactive) and 45.3% (inactive) |
| OCc1ccccn1 | 109% (inactive) | 104% (inactive) | 74.5% (inactive) | 109% (inactive) | 102% (inactive) | 97.8% (inactive) | 99.8% (inactive) | 103% (inactive) | 102% (inactive) | 112% (inactive) | 106% (inactive) | 110% (inactive) | 97.4% (inactive) | 97.9% (inactive) | 100% (inactive) | 107% (inactive) | 101% (inactive) | 81.8% (inactive) | 103% (inactive) | 99.1% (inactive) |
| c1ccc(NCc2ccc3c(c2)OCO3)cc1 | 108% (inactive) and 93% (inactive) | 103% (inactive) and 104% (inactive) | 89.7% (inactive) and 95.8% (inactive) | 99% (inactive) | 99.3% (inactive) and 93.3% (inactive) | 96.1% (inactive) and 93.6% (inactive) | 100% (inactive) | 110% (inactive) and 100% (inactive) | 106% (inactive) and 98.9% (inactive) | 120% (inactive) and 105% (inactive) | 106% (inactive) and 105% (inactive) | 107% (inactive) | 105% (inactive) and 100% (inactive) | 78.7% (inactive) and 83% (inactive) | 102% (inactive) and 99.7% (inactive) | 109% (inactive) and 97.4% (inactive) | 96.8% (inactive) and 101% (inactive) | 101% (inactive) and 86.9% (inactive) | 101% (inactive) and 92.3% (inactive) | 95.7% (inactive) and 97.2% (inactive) |
| NC(=O)NO | 106% (inactive) and 72.2% (inactive) | 104% (inactive) and 70.3% (inactive) | 91.7% (inactive) and 60.3% (inactive) | 105% (inactive) and 69.6% (inactive) | 96.6% (inactive) and 65.5% (inactive) | 106% (inactive) and 72.6% (inactive) | 106% (inactive) and 80.5% (inactive) | 103% (inactive) and 74.6% (inactive) | 101% (inactive) and 59% (inactive) | 107% (inactive) and 45.5% (inactive) | 110% (inactive) and 94.1% (inactive) | 98.9% (inactive) and 59.5% (inactive) | 104% (inactive) and 71.5% (inactive) | 87.8% (inactive) and 48.8% (inactive) | 113% (inactive) and 85% (inactive) | 96.9% (inactive) and 67.5% (inactive) | 83.9% (inactive) and 77.2% (inactive) | 104% (inactive) and -7.21% (active) | 82.2% (inactive) and 68% (inactive) | 95.9% (inactive) and 75.1% (inactive) |
